Test results from the supplement of paper PMC3334620.
Over roughly 33,000 sequences, “E-score (-0.5 to 0.5)” has its median near -0.036; the highest 2% begin near 0.37. The entries come from a sample that favours the highest values as a whole.

Each sequence was assayed against T1, Yer064c (UniProt P40041) (assay: PBM E-score (8-mer binding enrichment) (E-score (-0.5 to 0.5)); higher = stronger / more preferred TF binding). Settings: protein concentration: 200 nM; construct: GST-full length.
T1 sequence: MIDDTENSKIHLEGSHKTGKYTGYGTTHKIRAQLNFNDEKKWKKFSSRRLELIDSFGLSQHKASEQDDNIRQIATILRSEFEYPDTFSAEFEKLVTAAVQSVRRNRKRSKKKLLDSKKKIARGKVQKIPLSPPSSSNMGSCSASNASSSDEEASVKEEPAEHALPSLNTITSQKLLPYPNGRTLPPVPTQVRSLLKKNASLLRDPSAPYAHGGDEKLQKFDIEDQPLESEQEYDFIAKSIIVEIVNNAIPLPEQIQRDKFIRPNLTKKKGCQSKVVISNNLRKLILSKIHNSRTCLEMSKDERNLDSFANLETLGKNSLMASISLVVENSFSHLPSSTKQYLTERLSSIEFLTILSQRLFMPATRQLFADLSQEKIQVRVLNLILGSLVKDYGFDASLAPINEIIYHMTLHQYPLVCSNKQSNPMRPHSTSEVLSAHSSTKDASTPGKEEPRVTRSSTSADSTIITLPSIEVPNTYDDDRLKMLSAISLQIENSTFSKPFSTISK
Description: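 Universal 'all 10-mer' protein binding microarrays (Agilent AMADID 015681) probed with GST-tagged S. cerevisiae TFs (full-length or DBD) made by in vitro transcription/translation (PURExpress), about 100-200 nM. Bound TF was detected with fluorescent anti-GST. Each ungapped 8-mer (which stands for itself and its reverse complement) is scored by the PBM enrichment score (E-score), a modified Wilcoxon-Mann-Whitney statistic from -0.5 to +0.5, computed with the Universal PBM Analysis Suite. Scale: above 0.35 generally sequence-specific binding.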

Sequence | PBM E-score
GCACCCCC | -0.268
AGTCAAAC | 0.35
AGAATCCT | -0.0297
CACTTTCG | -0.131
GGATTACA | 0.0898
ACTCATAC | 0.393
AAAAGACA | -0.0266
AAAAGAAC | -0.144
ACTCACAC | 0.364
ACAGTCAA | 0.319
GCTCGCAC | -0.24
CCGTCACA | -0.22
ATGGCTCC | 0.256
AGTAAAGG | 0.0771
AGTCAGGC | 0.449
AGGTAGGC | -0.231
CATCCACC | -0.0348
ACGTAGTC | 0.39
AGAGCTGA | 0.0408
GACGACTC | 0.442
ATTTGTCG | -0.0532
CCGGTGAG | 0.0747

Sequence | PBM E-score
GTTAGTCA | 0.49
GGCCTGTA | -0.386
CAGAGTGG | -0.106
GTAACTTA | 0.166
AGTCGCCA | 0.356
ATCGACAG | -0.109
AGTCTTGG | 0.315
CAATCAAG | 0.212
ACGGTACG | 0.0345
AAAGACTT | 0.294
AGAAGGGG | -0.324
AACCCATA | 0.111
ATGGAAAG | -0.0473
CAGTAGCC | -0.116
ACTGCGGA | -0.0234
AGTACTCA | 0.393
GACTCATC | 0.478
AGCTGACC | -0.078
AACTAACC | 0.0831
AAAACCCT | -0.047
AACCACCT | 0.0325
CGAGACAC | 0.13

Sequence | PBM E-score
ATCGACTC | 0.304
GAGACGAA | -0.0519
TAAAGTAA | 0.049
CGTCGTAC | -0.0504
GGCCGGAA | -0.146
AAAAGTCC | -0.0242
ACCCAACA | -0.144
ATCCATCC | 0.0305
ACACCCAA | -0.0135
GCAGTCCA | 0.123
GACTACTC | 0.427
TATTCCAA | -0.0766
CGTCACGA | -0.0925
AAACCACA | -0.0212
AAGTCACA | 0.414
CACGTGAG | 0.0942
AGACTAAT | 0.389
ATGGTTAA | 0.391
TGATTCAA | 0.466
CTCAGTGA | 0.235
CATAGTAA | 0.212
AAATGACC | -0.0187

Sequence | PBM E-score
TTGTCAAA | 0.0143
TCGACGAA | -0.00207
TAGAAAGA | 0.113
ATTGACAC | 0.0304
CATTAATC | 0.271
TCGACCCA | 0.0521
CTAGTCCA | 0.109
AGTAGCTG | 0.0121
GATAATCA | 0.384
GCGACACC | -0.173
ACTCGTAG | 0.218
ACTGATTC | 0.319
TAGCCACA | 0.14
CACTACAA | 0.0688
ACATGACT | 0.48
AATCATAT | 0.428
AATTTAGT | 0.363
CACGACTC | 0.437
GATTTACC | 0.00206
ACCCATCT | 0.182
GAACAAGC | -0.357
GAGAGCCA | 0.132
